In PubChem BioAssay (NCI) one finds growth data, which are given here for 40 compounds.

Where “and” joins values, the source holds several entries; their conditions need not be identical. Equal values may be shown once. About 83,000 compounds went through this panel and 20% of them were active in at least one assay; those are over-represented in the sample as a whole.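 A percent growth of 40 corresponds to 60% growth inhibition; 0 means no net growth; -100 means all cells died. Active threshold: below 10.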 Unmarked numbers belong to inactive results. Calls of active or inactive are those of the source.

This assay deals with MDA-MB-468 breast. As to the kind of experiment: NCI-60 one-dose screen, 48 h (100 = growth as untreated, 0 = no growth, -100 = all killed). The conditions noted are these: 10 µM unless noted.
With `Cc1ccc2c(n1)C(=O)C(Br)=C(C1CCCC1)C2=O`, the growth was 95.2%.
To `C/C=C(/C)C(=O)OC1C=C(CO)C(=O)C(OC(=O)C2(C)OC2C)C1C(C)C` (stereo not given) belongs -66.8% (active); to `O=c1c2c(c3ccccc3n1-c1ccccc1)NC(=S)NC2c1ccc(Cl)cc1` (stereo not given), 115%; to `Cc1nn(-c2ccc(Cl)cc2)c(=O)n1CCN1CCOCC1`, 90.3%.
For the compound `O=C(Nc1cccc2ccccc12)c1cc2c(cc1Br)OCO2`, the growth is 95.4%.
On to `CCn1c2ccc(/C=N/NS(=O)(=O)CCN(C)C)cc2c2cc(/C=N/NS(=O)(=O)CCN(C)C)ccc21`, for which the growth is 92.9%.
With `O=C(/C=C/c1ccc(Cl)cc1)c1ccc(Cl)cc1`, the growth is 88.3%.
Regarding `CCN(CC)c1ccc(/C=N/NC(=O)c2ccc(S(N)(=O)=O)cc2)cc1`, the growth was 1.85% (active).
Take `C/C(=N\NC(=O)CSc1nc2ccccc2c(=O)n1Cc1ccc(S(N)(=O)=O)cc1)c1ccc(F)cc1`: the growth is 114%.
In the case of `CCOC(=O)c1c[nH]c2cc(OCC3CC3)c(OCC3CC3)cc2c1=O`, the growth was 107%.
Turning to `Cc1occc1-c1n[nH]c(=S)n1N1C(=O)CSC1=S`, the growth is 103%.
To `COc1ccc(S(=O)(=O)NCCCNc2nccc(-n3ccc4cccnc43)n2)cc1` belongs 76.2%; to `CCOC(=O)c1ccc(NC(=O)Nc2nccs2)cc1`, -30.4% (active); to `CCN1CCCC(Nc2cc(C)nc(/N=C(/N)Nc3ccc(Cl)c(Cl)c3)n2)C1` (stereo not given), -83.3% (active).
Take `O=C(O)c1ccc(OCc2ccccc2)cc1`: the growth was 104%.
Consider `COc1cccc(COC(=O)Nc2ccccc2)c1OC`, for which the growth is 93.3%.
`CCCOC(=O)c1ccc([N+](=O)[O-])o1`: the growth was 113%.
The result for `COC1OC(C(COC(C)=O)OC(C)=O)C(OC(C)=O)C(OC(C)=O)C1OC(C)=O` (stereo not given) reads 109%; that for `CCSc1sc(-c2ccc(C)cc2)nc1[P+](c1ccccc1)(c1ccccc1)c1ccccc1`, -61.4% (active); that for `COc1cccc2cc(-c3nc(C4CCC(C(=O)O)CC4)n4ncnc(N)c34)[nH]c12` (stereo not given), -22.3% (active).
As for `COC(=O)/C=C1/CCC2C3CCC4=CC(=O)C(Br)CC4(C)C3C(=O)CC12C` (stereo not given), the growth is 13.9%.
To `OC1CCc2c(-c3ccc4ncnc(N5CCc6cc(F)c(Cl)cc65)c4c3)cncc21` (stereo not given) belongs 9.18% (active); to `COC(=O)c1cc(O)c2cc3c(cc2c1-c1cc(OC)c(OC)c(OC)c1)OCO3`, -8.52% (active).
Take `COC(=O)OC1C(O[C@H]2C[C@H]3[C@@H]4CC=C5C[C@@H](O)CC[C@]5(C)[C@H]4CC[C@]3(C)[C@H]2[C@H](C)C(=O)CCC(C)C)OCC(O)C1OC1OCC(O)C(O)C1OC(=O)c1ccc(OC)cc1` (stereo not given in full): the growth was -22.8% (active).
For `Cc1ccc(NC(=O)N[C@@H](Cc2cc(F)cc(F)c2)C(=O)N[C@@H]2C(=O)N3CCC[C@H]3C(=O)N3CCOC[C@H]3C(=O)N[C@@H](C)C(=O)N3C[C@H](C)C[C@H]3C(=O)O[C@H]2C)cc1`, the growth is 5.17% (active).
`CC(=O)c1c(/C=C/c2ccc(C)cc2)c2ccccc2[nH]c1=O`: the growth is 110%.
For `NC(N)=NC(N)=NCCCc1ccccc1`, the growth was -0.206% [100 µM] (active).
In the case of `CCNC(=O)Oc1ccc(/C(=C(\C)c2ccccc2)c2ccc(OCCCN(C)C)cc2)cc1`, the growth was 86.6%.
To `CC(=O)Oc1cc(C(C)C)c(OCCN(C)C)cc1C` belongs 110% and 104%; to `O=c1oc2ccc(I)cc2c(=O)n1-c1ccc(Br)cc1F`, -2.16% (active).
As for `CC(=O)NC1=C(C#N)C(c2ccccc2Cl)c2c(ccc3ccccc23)O1` (stereo not given), the growth was 14%.
Turning to `COc1ccc2[nH]cc(-c3nc(-c4c[nH]c5ncccc45)cs3)c2c1`, the growth is 39.1%.
As for `O=S(=O)(O)C(Nc1ccccc1)c1ccccc1` (stereo not given), the growth was 92.7%.
As for `[Cu+].[NH-][C@H]1C[N-]C(=O)[C@H]([C@H]2CCN=C(N)N2)[N-]C(=O)/C(=C\NC(N)=O)[N-]C(=O)[C@H](CNC(=O)C[C@@H](N)CCCN)[N-]C(=O)[C@H](CO)[N-]C1=O`, the growth was 96.2%.
For the compound `Cc1cc(C(=O)Nc2ccc(SC#N)cc2)c(C)o1`, the growth was 96.1%.
`CCCNC(=O)Oc1ccc(/C(=C(\C)c2ccccc2)c2ccc(OCCN3CCCCC3)cc2)cc1`: the growth is 73.6%.
As to `CCCCCCCCN=C(NCCCCCCCC)SCc1cccc2ccccc12`, the growth is -93.9% (active).
Take `CC(=O)N(N=O)c1ccc([N+](=O)[O-])cc1Cl`: the growth was 29.7%.
With `COc1ccc(/C=C2\COc3ccc(O)c(O)c3C2=O)cc1OC`, the growth was -22.8% (active).
With `[O-]c1c[n+](-c2ccc(Cl)cc2)no1`, the growth is 98.7%.
